Assay results taken from PubChem BioAssay (EPA / NIEHS).
Inconclusive results are not listed. Activity calls are given as the source filed them. Rule for the calls, unless noted: active = hit-call score of the fitted dose curve at least 0.9, where 1 is the maximum; inactive = score below 0.9.

What was measured:
[1] = target: Glucocorticoid receptor (Homo sapiens) (UniProt P04150); experiment: ATG_GR_TRANS: Attagene TRANS-FACTORIAL HepG2 Assay for human Glucocorticoid Receptor (GR) (AID 2282978; active = hit-call score of the fitted dose curve at least 0.9, where 1 is the maximum;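 note: activators score as hits since higher reporter transcript over DMSO is fitted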); settings: HepG2 Attagene TRANS GR reporter, mRNA transcription
Chain of Glucocorticoid receptor (Homo sapiens) (P04150 whole entry, looked up, the tested form may be a part): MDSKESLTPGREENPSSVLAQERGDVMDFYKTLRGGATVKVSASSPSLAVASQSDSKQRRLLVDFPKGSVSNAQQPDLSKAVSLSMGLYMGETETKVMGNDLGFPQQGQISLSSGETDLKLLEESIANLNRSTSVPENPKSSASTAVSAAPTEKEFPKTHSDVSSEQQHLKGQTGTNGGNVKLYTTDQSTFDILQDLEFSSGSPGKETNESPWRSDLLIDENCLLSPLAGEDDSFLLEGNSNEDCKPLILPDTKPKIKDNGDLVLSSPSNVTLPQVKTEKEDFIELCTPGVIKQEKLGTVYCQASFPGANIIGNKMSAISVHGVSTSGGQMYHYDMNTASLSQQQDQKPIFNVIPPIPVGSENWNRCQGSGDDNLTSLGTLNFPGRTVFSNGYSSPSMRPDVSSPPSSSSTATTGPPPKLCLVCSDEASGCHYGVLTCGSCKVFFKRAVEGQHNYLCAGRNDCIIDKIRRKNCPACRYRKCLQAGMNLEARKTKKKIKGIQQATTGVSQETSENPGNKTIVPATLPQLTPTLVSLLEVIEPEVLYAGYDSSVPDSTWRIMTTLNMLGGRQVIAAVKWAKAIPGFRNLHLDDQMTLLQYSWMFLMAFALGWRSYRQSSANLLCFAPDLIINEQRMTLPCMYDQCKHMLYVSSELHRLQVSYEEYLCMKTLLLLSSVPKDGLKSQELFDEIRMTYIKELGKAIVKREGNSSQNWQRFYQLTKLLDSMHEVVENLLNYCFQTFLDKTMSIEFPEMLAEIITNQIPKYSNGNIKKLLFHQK
Method in brief: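 Fluorescent capillary-electrophoresis quantitation of reporter mRNA is the readout, taken 24 h after dosing human HepG2 cells carrying transiently transfected GAL4-UAS reporter units activated by chimeric NR-GAL4 fusions; activity scored as induction over DMSO.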

[2] = ATG_M_32_TRANS: Attagene TRANS-FACTORIAL HepG2 Assay for M32 Transcription Factor (Internal Marker) (AID 2282984; active = hit-call score of the fitted dose curve at least 0.9, where 1 is the maximum); settings: HepG2 Attagene TRANS M32 internal marker reporter
Method in brief: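 Read-out: fluorescent reporter cDNA fragments resolved by capillary electrophoresis after RT-PCR of total RNA. Transfected HepG2 cells were exposed to chemical for 24 h. Activity scored in the positive direction relative to DMSO.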

[3] = target: Nuclear receptor subfamily 4 group A member 2 (Homo sapiens) (UniProt P43354); experiment: ATG_NURR1_TRANS: Attagene TRANS-FACTORIAL HepG2 Assay for human Nuclear Receptor Related Protein 1 (NURR1) (AID 2282985; active = hit-call score of the fitted dose curve at least 0.9, where 1 is the maximum); settings: HepG2 Attagene TRANS reporter, mRNA readout
Chain of Nuclear receptor subfamily 4 group A member 2 (Homo sapiens) (P43354 whole entry, looked up, the tested form may be a part): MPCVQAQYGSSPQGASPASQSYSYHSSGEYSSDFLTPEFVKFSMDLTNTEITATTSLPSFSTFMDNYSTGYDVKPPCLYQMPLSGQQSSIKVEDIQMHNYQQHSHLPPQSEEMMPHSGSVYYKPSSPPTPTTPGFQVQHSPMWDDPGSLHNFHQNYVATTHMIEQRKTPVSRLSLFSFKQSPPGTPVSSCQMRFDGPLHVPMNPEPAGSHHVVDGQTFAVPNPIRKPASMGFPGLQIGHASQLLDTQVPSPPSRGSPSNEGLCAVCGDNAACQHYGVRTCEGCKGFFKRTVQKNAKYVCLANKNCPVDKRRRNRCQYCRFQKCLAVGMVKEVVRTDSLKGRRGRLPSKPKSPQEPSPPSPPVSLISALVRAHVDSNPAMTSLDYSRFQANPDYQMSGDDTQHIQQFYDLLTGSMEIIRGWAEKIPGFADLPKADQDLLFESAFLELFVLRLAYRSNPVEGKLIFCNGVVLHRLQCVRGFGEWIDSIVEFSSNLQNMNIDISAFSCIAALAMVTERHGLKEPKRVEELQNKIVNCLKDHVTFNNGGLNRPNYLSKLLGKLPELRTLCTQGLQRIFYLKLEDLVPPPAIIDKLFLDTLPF
Method in brief: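 Read-out: reporter mRNA induction by RT-PCR plus capillary electrophoresis with fluorescence detection, after 24 h dosing of transfected HepG2 cells. Exogenous NR-Gal4 chimera activity drives GAL4-UAS reporter; activity fitted upward versus DMSO.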

[4] = target: Transcriptional activator Myb (Homo sapiens) (UniProt P10242); experiment: ATG_Myb_CIS: Attagene CIS-FACTORIAL HepG2 Assay for human Myeloblastosis (Myb) Proto-Oncogene Transcription Factor (AID 2282986); settings: HepG2 Attagene CIS-FACTORIAL Myb reporter transcription; actives raise or lower the signal
Chain of Transcriptional activator Myb (Homo sapiens) (P10242 whole entry, looked up): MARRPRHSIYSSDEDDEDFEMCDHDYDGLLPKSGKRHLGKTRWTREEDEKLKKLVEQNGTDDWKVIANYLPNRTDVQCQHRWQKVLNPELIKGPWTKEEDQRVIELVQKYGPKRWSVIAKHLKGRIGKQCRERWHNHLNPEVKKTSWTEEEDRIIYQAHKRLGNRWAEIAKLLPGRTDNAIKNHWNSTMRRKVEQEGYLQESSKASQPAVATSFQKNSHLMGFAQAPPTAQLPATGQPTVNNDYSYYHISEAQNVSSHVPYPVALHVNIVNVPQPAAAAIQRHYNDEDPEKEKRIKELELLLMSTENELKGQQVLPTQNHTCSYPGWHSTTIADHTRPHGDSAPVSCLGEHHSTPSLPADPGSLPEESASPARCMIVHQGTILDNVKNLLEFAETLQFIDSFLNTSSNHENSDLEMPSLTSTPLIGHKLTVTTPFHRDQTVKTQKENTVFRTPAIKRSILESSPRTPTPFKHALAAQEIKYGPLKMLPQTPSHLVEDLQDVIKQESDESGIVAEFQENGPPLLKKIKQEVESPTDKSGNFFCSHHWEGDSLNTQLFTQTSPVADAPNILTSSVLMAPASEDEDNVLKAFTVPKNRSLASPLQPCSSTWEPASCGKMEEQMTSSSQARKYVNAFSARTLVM
Method in brief: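 Reporter transcript levels, quantified by fluorescent RT-PCR and capillary electrophoresis, serve as the read-out. Transfected HepG2 cells carrying cis-promoter reporter units are dosed for 24 hours, and curves are fitted bidirectionally against DMSO controls.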

[5] = target: Nuclear respiratory factor 1 (Homo sapiens) (UniProt Q16656); experiment: ATG_NRF1_CIS: Attagene CIS-FACTORIAL HepG2 Assay for human Nuclear Respiratory Factor 1 (NRF1) Orphan Gene (AID 2282987); settings: HepG2 NRF1 cis-element reporter, Attagene multiplex; actives raise or lower the signal
Chain of Nuclear respiratory factor 1 (Homo sapiens) (Q16656 whole entry, looked up): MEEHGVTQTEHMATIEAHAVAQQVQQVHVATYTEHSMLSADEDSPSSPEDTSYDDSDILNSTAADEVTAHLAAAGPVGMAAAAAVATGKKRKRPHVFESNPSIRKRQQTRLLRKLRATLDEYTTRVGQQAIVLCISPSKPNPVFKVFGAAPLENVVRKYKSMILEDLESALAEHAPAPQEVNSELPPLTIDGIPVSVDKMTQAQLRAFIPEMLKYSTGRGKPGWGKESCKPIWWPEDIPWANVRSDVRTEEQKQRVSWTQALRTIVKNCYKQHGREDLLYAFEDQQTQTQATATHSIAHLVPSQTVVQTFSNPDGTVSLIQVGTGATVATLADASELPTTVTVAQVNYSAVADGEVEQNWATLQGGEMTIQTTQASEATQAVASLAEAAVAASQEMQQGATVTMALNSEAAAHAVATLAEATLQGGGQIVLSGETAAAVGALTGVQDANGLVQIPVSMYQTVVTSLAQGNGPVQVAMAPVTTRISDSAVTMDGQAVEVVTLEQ
Method in brief: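 Multiplexed cis-reporter assay, HepG2 cells, 24 h treatment. Total RNA → oligo(dT) RT → PCR with reporter-specific primers → 6-FAM primer extension → HpaI cut → CE. Bidirectional fit vs DMSO.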

[6] = ATG_NFI_CIS: Attagene CIS-FACTORIAL HepG2 Assay for human Nuclear Factor I (NFI) (AID 2282989); settings: HepG2 cis-regulatory reporter, NFI response element transcription; actives raise or lower the signal
Method in brief: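 Cells: human liver HepG2, transiently transfected with promoter-regulated reporter transcription units. Exposure 24 h. Detection: fluorescent RT-PCR products separated by capillary electrophoresis, normalised to DMSO negative control.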

[7] = ATG_NF_kB_CIS: Attagene CIS-FACTORIAL HepG2 Assay for human Nuclear Factor Kappa B (NF-kB) (AID 2282991); settings: HepG2 Attagene cis-factorial NF-kB reporter mRNA; actives raise or lower the signal
Method in brief: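 Transient MRTU transfection of human HepG2 liver cells → 24 h chemical exposure → total RNA, oligo(dT) RT → PCR, 6-FAM primer extension, HpaI digest 2 h 37 C → CE fragment analysis. Bidirectional fitting, DMSO negative control.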

[8] = ATG_NRF2_ARE_CIS: Attagene CIS-FACTORIAL HepG2 Assay for human Nuclear Factor Erythroid 2 Related Factor 2 (NFR2) response to Antioxidant Response Elements (ARE) (AID 2282992); settings: HepG2 Attagene ARE/NRF2 reporter, transcription factor activity; actives raise or lower the signal;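 for AC50: reporter mRNA level measured by RT-PCR and capillary electrophoresis fluorescence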
Method in brief: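 Using transiently transfected HepG2 cells exposed for 24 h, reporter mRNA levels were determined by RT-PCR with fluorescent primer extension and capillary electrophoresis, analysed for gain or loss of signal against DMSO.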

[9] = ATG_Oct_MLP_CIS: Attagene CIS-FACTORIAL HepG2 Assay for human Octamer-Binding Transcription Factor (Oct) (AID 2282993); settings: HepG2 Attagene cis-factorial Oct reporter, mRNA; actives raise or lower the signal
Method in brief: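 HepG2, transient MRTU transfection, cis promoter elements; 24 h dosing; RT-PCR/CE fluorescence read-out of reporter mRNA; fit both directions vs DMSO.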

[10] = target: Cellular tumor antigen p53 (Homo sapiens) (UniProt P04637); experiment: ATG_p53_CIS: Attagene CIS-FACTORIAL HepG2 Assay for human p53 Transcription Factor (AID 2282994); settings: HepG2 p53 cis-element reporter, Attagene mRNA; actives raise or lower the signal
Chain of Cellular tumor antigen p53 (Homo sapiens) (P04637 whole entry, looked up, the tested form may be a part): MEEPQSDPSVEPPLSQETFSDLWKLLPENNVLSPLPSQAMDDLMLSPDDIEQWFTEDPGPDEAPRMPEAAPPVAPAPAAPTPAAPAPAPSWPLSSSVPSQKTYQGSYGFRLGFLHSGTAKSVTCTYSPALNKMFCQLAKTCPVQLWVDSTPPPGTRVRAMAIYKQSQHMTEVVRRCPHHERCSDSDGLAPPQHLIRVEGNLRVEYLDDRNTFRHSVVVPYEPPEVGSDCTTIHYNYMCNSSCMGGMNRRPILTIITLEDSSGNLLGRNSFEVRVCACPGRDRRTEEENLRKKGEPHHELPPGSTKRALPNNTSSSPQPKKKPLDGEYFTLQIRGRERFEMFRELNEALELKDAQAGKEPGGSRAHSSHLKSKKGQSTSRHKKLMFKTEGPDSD
Method in brief: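 In HepG2 cells, reporter transcription units under cis-regulatory promoters were transiently introduced. Following 24 h treatment, RNA was processed to labelled, digested cDNA fragments read by capillary electrophoresis; fitting was bidirectional versus DMSO.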

[11] = BSK_3C_TissueFactor: BioMAP Diversity Plus: 3C Assay for Tissue Factor Biomarker Activity (AID 2282997); settings: BioMAP 3C HUVEC, tissue factor biomarker readout; actives raise or lower the signal
Method in brief: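 Cells used were primary human umbilical vein endothelial cells. They were dosed with chemical, and after 24 h Tissue Factor was quantified by ELISA. Curves were fitted bidirectionally with DMSO as baseline.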

[12] = BSK_3C_uPAR: BioMAP Diversity Plus: 3C Assay for Urokinase-type plasminogen activator receptor (uPAR) Biomarker Activity (AID 2282998); settings: BioMAP 3C HUVEC, uPAR biomarker ELISA; actives raise or lower the signal
Method in brief: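 A multiplexed primary-cell system built on human umbilical vein endothelium was used, with chemical present for 24 h before reading. Cell-surface uPAR was detected by ELISA; signal change in either direction counted against DMSO.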

[13] = BSK_3C_VCAM1: BioMAP Diversity Plus: 3C Assay for Vascular cell adhesion molecule 1 (VCAM1) Biomarker Activity (AID 2282999); settings: BioMAP 3C HUVEC, VCAM1 ELISA, cytokine-stimulated; actives raise or lower the signal
Method in brief: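 HUVEC primary cells, 24 h compound exposure; VCAM-1 by ELISA; gain/loss of signal fitted bidirectionally vs DMSO baseline.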

[14] = BSK_4H_Eotaxin3: BioMAP Diversity Plus: 4H Assay for Eotaxin 3 Biomarker Activity (AID 2283000); settings: primary human endothelial cells (HUVEC); actives raise or lower the signal
Method in brief: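 Endothelial primary cells (human umbilical vein) exposed to compound for 24 h. ELISA detection of Eotaxin-3.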

[15] = target: Oxysterols receptor LXR-alpha (Homo sapiens) (UniProt Q13133); experiment: ATG_LXRa_TRANS: Attagene TRANS-FACTORIAL HepG2 Assay for human Liver X Receptor alpha (LXRa) (AID 2282980; active = hit-call score of the fitted dose curve at least 0.9, where 1 is the maximum); settings: HepG2 Attagene TRANS reporter, LXRa transactivation
Chain of Oxysterols receptor LXR-alpha (Homo sapiens) (Q13133 whole entry, looked up): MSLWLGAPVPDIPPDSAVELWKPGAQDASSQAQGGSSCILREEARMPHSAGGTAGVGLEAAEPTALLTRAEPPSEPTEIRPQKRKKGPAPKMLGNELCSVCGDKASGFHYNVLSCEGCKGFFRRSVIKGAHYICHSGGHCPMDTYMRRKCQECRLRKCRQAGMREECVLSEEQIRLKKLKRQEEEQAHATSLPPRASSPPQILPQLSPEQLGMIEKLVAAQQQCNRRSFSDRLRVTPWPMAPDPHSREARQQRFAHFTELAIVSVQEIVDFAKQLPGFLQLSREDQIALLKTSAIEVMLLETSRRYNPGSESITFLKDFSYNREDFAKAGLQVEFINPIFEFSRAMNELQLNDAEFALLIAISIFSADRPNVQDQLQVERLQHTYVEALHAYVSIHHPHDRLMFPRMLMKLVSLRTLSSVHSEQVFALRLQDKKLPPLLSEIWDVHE
Method in brief: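 Transient HepG2 transfectants, 24 h dosing, RT-PCR/CE mRNA reporter quantitation; gain-of-signal vs DMSO.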

[16] = target: Hepatocyte nuclear factor 4-alpha (Homo sapiens) (UniProt P41235); experiment: ATG_HNF4a_TRANS: Attagene TRANS-FACTORIAL HepG2 Assay for human Hepatocyte Nuclear Factor 4 alpha (HNF4a) (AID 2282982; active = hit-call score of the fitted dose curve at least 0.9, where 1 is the maximum); settings: HepG2 HNF4a transactivation reporter, mRNA readout
Chain of Hepatocyte nuclear factor 4-alpha (Homo sapiens) (P41235 whole entry, looked up): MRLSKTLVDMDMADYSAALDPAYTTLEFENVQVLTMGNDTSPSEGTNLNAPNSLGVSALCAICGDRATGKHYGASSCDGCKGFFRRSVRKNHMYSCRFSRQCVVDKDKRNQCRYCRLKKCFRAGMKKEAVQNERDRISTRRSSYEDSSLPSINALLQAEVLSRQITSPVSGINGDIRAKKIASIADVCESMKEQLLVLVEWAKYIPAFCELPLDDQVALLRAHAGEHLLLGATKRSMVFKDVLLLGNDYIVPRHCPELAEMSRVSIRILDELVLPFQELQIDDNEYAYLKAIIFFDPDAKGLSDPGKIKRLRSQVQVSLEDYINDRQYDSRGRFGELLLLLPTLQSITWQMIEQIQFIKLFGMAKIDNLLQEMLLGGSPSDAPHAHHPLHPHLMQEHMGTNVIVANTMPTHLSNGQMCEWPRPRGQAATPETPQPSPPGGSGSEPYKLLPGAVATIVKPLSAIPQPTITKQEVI
Method in brief: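 Transient MRTU transfection of HepG2, 24 h dosing. Readout: reporter mRNA via RT-PCR + capillary electrophoresis, fluorescence; activity fit upward relative to DMSO control.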

[17] = target: Myc proto-oncogene protein (Homo sapiens) (UniProt P01106); experiment: ATG_Myc_CIS: Attagene CIS-FACTORIAL HepG2 Assay for human Myelocytomatosis (Myc) Proto-Oncogene Transcription Factor (AID 2282990); settings: HepG2, Attagene cis-reporter transcription factor activity; actives raise or lower the signal
Chain of Myc proto-oncogene protein (Homo sapiens) (P01106 whole entry, looked up): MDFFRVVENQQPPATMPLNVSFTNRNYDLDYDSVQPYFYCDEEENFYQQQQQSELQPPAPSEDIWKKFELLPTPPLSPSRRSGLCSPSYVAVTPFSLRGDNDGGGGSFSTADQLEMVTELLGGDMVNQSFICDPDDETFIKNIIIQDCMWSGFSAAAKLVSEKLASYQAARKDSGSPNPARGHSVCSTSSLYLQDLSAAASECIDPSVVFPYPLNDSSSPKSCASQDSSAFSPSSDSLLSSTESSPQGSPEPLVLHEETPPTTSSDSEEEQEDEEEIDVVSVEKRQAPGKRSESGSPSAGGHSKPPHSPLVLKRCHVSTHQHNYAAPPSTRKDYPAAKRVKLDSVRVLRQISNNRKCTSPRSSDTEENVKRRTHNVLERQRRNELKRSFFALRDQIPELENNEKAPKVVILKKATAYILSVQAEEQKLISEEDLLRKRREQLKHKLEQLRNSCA
Method in brief: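 Transiently transfected HepG2 cells bearing cis-promoter reporter units for endogenous transcription factors; 24 h exposure. Reporter mRNA measured by RT-PCR, 6-FAM primer extension, HpaI cut and capillary electrophoresis; bidirectional fit relative to DMSO.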

[18] = target: Bile acid receptor (Homo sapiens) (UniProt Q96RI1); experiment: ATG_FXR_TRANS: Attagene TRANS-FACTORIAL HepG2 Assay for Farnesoid X Receptor (FXR) (AID 2282979; active = hit-call score of the fitted dose curve at least 0.9, where 1 is the maximum;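 note: hits raise reporter mRNA above DMSO so AC50 marks FXR activation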); settings: HepG2 Attagene TRANS FXR-GAL4 reporter transcription
Chain of Bile acid receptor (Homo sapiens) (Q96RI1 whole entry, looked up, the tested form may be a part): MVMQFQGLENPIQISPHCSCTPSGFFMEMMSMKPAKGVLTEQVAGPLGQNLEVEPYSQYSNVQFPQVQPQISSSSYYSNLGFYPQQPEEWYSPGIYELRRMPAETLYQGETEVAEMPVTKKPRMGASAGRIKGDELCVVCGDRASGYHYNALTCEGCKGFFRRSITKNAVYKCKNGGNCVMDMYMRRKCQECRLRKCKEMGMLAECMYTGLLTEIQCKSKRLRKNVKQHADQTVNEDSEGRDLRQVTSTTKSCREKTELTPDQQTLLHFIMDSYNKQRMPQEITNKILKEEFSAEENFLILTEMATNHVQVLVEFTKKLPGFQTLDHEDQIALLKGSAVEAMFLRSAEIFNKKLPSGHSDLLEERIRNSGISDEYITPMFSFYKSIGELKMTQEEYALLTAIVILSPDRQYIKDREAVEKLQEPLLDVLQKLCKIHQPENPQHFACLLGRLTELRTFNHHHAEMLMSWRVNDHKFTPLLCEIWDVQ
Method in brief: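 Chimeric FXR-GAL4 activity in transiently transfected human HepG2 liver cells is scored as induction of reporter mRNA after 24 h of dosing. Detection uses RT-PCR with fluorescent labelling and capillary electrophoresis, with DMSO serving as baseline.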

[19] = ATG_M_06_TRANS: Attagene TRANS-FACTORIAL HepG2 Assay for M06 Transcription Factor (Internal Marker) (AID 2282983; active = hit-call score of the fitted dose curve at least 0.9, where 1 is the maximum); settings: HepG2 Attagene TRANS M06 internal marker reporter
Method in brief: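 Human liver HepG2 cells bearing transiently transfected chimeric NR-GAL4 reporter units were treated with chemicals for 24 h. Total RNA was reverse-transcribed, reporter sequences amplified and labelled, then quantified by capillary electrophoresis. Activity was fitted upward relative to DMSO.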

Measured: AC50

Cc1cc2c(cc1C(F)(F)F)N(C(=O)Nc1ccc(Oc3cccnc3C)nc1)CC2
inactive: [1] | [2] | [3] | [4] | [5] | [6] | [7] | [8] | [9] | [10] | [12] | [13] | [14]
active: [11] 0.623 µM

Oc1ccccc1
inactive: [15] | [16] | [2] | [3] | [4] | [6] | [17] | [8] | [9] | [10] | [11] | [12] | [13] | [14]

CCCCCCCCCCCO
active: [2] 166 µM | [12] 34.2 µM | [13] 36.3 µM | [14] 31.6 µM
inactive: [18] | [3] | [4] | [6] | [7] | [8] | [9] | [10]

O=c1[nH]sc2ccccc12
active: [6] 45.9 µM | [8] 6.26 µM | [10] 42.6 µM | [11] 8.49 µM | [12] 15 µM | [13] 8.74 µM | [14] 8.99 µM
inactive: [18] | [16] | [19] | [4] | [7] | [9]

CCN(CC)C(=O)c1cc(S(=O)(=O)Cc2ccccc2)c(N2CCC(c3ccccc3)CC2)cc1N(CC)CCN(C)C
inactive: [1] | [15] | [16] | [4] | [6] | [17] | [7] | [9] | [10]
active: [8] 3.7 µM | [11] 32.2 µM | [12] 5.11 µM | [13] 12.9 µM | [14] 18.7 µM

Cc1ccc2oc(CN(Cc3ccccc3)C(=O)Nc3c(F)cc(F)cc3F)c(-c3ccc(Cl)cc3)c2c1
inactive: [1] | [15] | [16] | [2] | [3] | [4] | [6] | [7] | [8] | [9] | [10] | [13] | [14]
active: [12] 10.8 µM

CCCCCCCCN(C)CCCCCCCC
inactive: [1] | [16] | [19] | [2] | [3] | [4] | [6] | [7] | [8] | [9] | [10] | [12] | [13] | [14]

C[C@]12CC[C@@H]3c4ccc(O)cc4CC[C@H]3[C@@H]1CCC2=O
inactive: [18] | [15] | [16] | [19] | [2] | [3] | [4] | [6] | [7] | [8] | [9] | [11] | [12] | [13] | [14]

OC12N=C(c3ccccc3)SC1Cc1cc(Cl)ccc12 (configuration not stated)
active: [8] 3.75 µM | [14] 20 µM
inactive: [18] | [15] | [16] | [2] | [3] | [4] | [5] | [6] | [17] | [9] | [10] | [12] | [13]

O=C1c2ccccc2C(=O)N1CCc1noc(-c2ccc(CN3CCCCCC3)s2)n1
active: [8] 23.1 µM
inactive: [18] | [16] | [19] | [2] | [3] | [4] | [5] | [6] | [17] | [7] | [9] | [10] | [12] | [13] | [14]

CCCOC(=O)c1cc(O)c(O)c(O)c1
active: [8] 5.91 µM
inactive: [18] | [16] | [3] | [4] | [6] | [17] | [9] | [10] | [12] | [13] | [14]

O=c1ccc2ccccc2o1
inactive: [19] | [4] | [5] | [6] | [7] | [8] | [9] | [10] | [12] | [13] | [14]

CCCCCCCCCCCCO
active: [12] 32.7 µM | [13] 38.7 µM | [14] 31.1 µM
inactive: [15] | [16] | [2] | [4] | [5] | [6] | [17] | [8] | [9] | [10]
